Structures can show the parent of a compound that is named as a salt.

The assay concerns Saccharomyces cerevisiae BY4741 SeMeCo community. As to the kind of experiment: z-score of subpopulation abundance vs DMSO median, subpopulation auxotrophic for U; higher = larger share of this subpopulation than in DMSO controls. As to conditions: 10 µM; 24 h; SM minimal medium; subpopulation (auxotrophy): U. Here is the method:
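Fluorescent four-plasmid SeMeCo (self-establishing metabolically cooperating S. cerevisiae BY4741 community; plasmids pH-mRuby2, pL-mWasabi, pU-eCFP, pM-TagRFP657) was grown 24 h in minimal SM medium with each Selleck FDA-approved drug at 10 µM in 384-well plates. Cells were fixed and imaged by high-content confocal microscopy. For each auxotrophic subpopulation (and the prototroph), a z-score gives the deviation from the DMSO vehicle-control population median.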
Take `CC[C@@H](C(N)=O)N1CCCC1=O` [Levetiracetam]: the “z-score of subpopulation abundance” value stood at 0. On to `C[C@@H]1O[C@@H](O[C@H]2C[C@@H](O)[C@]3(CO)[C@H]4[C@H](O)C[C@]5(C)[C@@H](C6=CC(=O)OC6)CC[C@]5(O)[C@@H]4CC[C@]3(O)C2)[C@H](O)[C@H](O)[C@H]1O` [Ouabain], for which the “z-score of subpopulation abundance” value was found to be 0.18. To `C[N+]12CCC(CC1)C(OC(=O)C(O)(c1ccccc1)c1ccccc1)C2` (stereo not given) [Clidinium Bromide] belongs 0.71; to `NCC(O)c1ccc(O)cc1` (racemic) [(+,-)-Octopamine HCl], 0.08; to `Oc1cccc2cccnc12` [8-Hydroxyquinoline], -0.25. To `CC1(C)SC2C(N)C(=O)N2C1C(=O)O` (stereo not given) [6-Aminopenicillanic acid] belongs 0.1; to `Nc1nc(N)nc(NC2CC2)n1` [Cyromazine], 0.89; to `C=CN1CCCC1=O.II` [Povidone iodine], 0.2.

Take `COc1ccc2c(c1)[C@]13CCCC[C@@H]1[C@H](C2)N(C)CC3` [Dextromethorphan hydrobromide hydrate]: the “z-score of subpopulation abundance” value was 0.26. As to `C[C@H]1O[C@H](O[C@H]2[C@H](O)[C@@H](O)[C@@H](O)[C@H](O)[C@@H]2O)[C@@H](N)C[C@@H]1NC(=N)C(=O)O` [Kasugamycin hydrochloride], the “z-score of subpopulation abundance” value is -0.23. For the compound `Cc1cc(O)ccc1Cl` [Chlorocresol], the “z-score of subpopulation abundance” value was -0.59. To `CC[C@@]1(O)C(=O)OCc2c1cc1n(c2=O)Cc2cc3ccccc3nc2-1` [Camptothecin] belongs -0.45. To `Cn1cc(C2=C(c3cn(C4CCN(Cc5ccccn5)CC4)c4ccccc34)C(=O)NC2=O)c2ccccc21` belongs 1.48. In the case of `CN(C)C(=O)Oc1ccc[n+](C)c1` [Pyridostigmine Bromide], the “z-score of subpopulation abundance” value came out at 0.29.

Regarding `CN[C@@H]1[C@@H](O)[C@@H](O[C@@H]2[C@@H](O)[C@H](O[C@H]3O[C@H](CN)CC[C@H]3N)[C@@H](N)C[C@H]2N)OC[C@]1(C)O.CN[C@@H]1[C@@H](O)[C@@H](O[C@@H]2[C@@H](O)[C@H](O[C@H]3O[C@H]([C@@H](C)N)CC[C@H]3N)[C@@H](N)C[C@H]2N)OC[C@]1(C)O.CN[C@@H]1[C@@H](O)[C@@H](O[C@@H]2[C@@H](O)[C@H](O[C@H]3O[C@H]([C@@H](C)NC)CC[C@H]3N)[C@@H](N)C[C@H]2N)OC[C@]1(C)O` [Gentamicin Sulfate], the “z-score of subpopulation abundance” value was 0.09. To `O=c1[nH]c2ccccc2n1CCCN1CCC(n2c(=O)[nH]c3cc(Cl)ccc32)CC1` [Domperidone] belongs 0.4; to `Cc1cc(C(C#N)c2ccc(Cl)cc2)c(Cl)cc1NC(=O)c1cc(I)cc(I)c1O` (stereo not given) [Closantel], -0.26; to `Oc1cc(Cl)ccc1Oc1ccc(Cl)cc1Cl` [Triclosan], -0.09.

On to `COc1ccc(C(CN(C)C)C2(O)CCCCC2)cc1` (stereo not given) [Venlafaxine], for which the “z-score of subpopulation abundance” value amounted to 0.93. On to `CN1[C@@H]2CC[C@H]1C[C@@H](OC(=O)[C@H](CO)c1ccccc1)C2` [Hyoscyamine], for which the “z-score of subpopulation abundance” value worked out at 0.23. To `C=CCN1C[C@H](C(=O)N(CCCN(C)C)C(=O)NCC)C[C@@H]2c3cccc4[nH]cc(c34)C[C@H]21` [Cabergoline] belongs 1.05; to `CC(C)N(CCC(C(N)=O)(c1ccccc1)c1ccccn1)C(C)C` (stereo not given) [Disopyramide], -1.21. To `C[N+](C)(C)CCCCCCCCCC[N+](C)(C)C` [Decamethonium Bromide] belongs 0.01; to `CC(=O)O[C@H]1C[C@@H]2CC[C@@H]3[C@H](CC[C@@]4(C)[C@H]3C[C@H]([N+]3(C)CCCCC3)[C@@H]4OC(C)=O)[C@@]2(C)C[C@@H]1[N+]1(C)CCCCC1` [Pancuronium dibromide], 0.25. To `N#Cc1nn(-c2c(Cl)cc(C(F)(F)F)cc2Cl)c(N)c1[S+]([O-])C(F)(F)F` (stereo not given) [Fipronil] belongs -0.36; to `CCCN1C[C@H](CSC)C[C@@H]2c3cccc4[nH]cc(c34)C[C@H]21` [Pergolide Mesylate], -0.62. As for `CC(C)(O)C(Cl)(Cl)Cl` [Chlorobutanol], the “z-score of subpopulation abundance” value came to 0.13.

For `CC[C@H]1[C@@H]2C[C@H]3[C@@H]4N(C)c5ccccc5[C@]45C[C@@H]([C@@H]2[C@H]5O)N3[C@@H]1O` [Ajmaline], the “z-score of subpopulation abundance” value worked out at 0.29. To `CC(C)=CCOc1c2occc2cc2ccc(=O)oc12` [Imperatorin] belongs 0.23; to `CN1c2ccccc2C(NCCCCCCC(=O)O)c2ccc(Cl)cc2S1(=O)=O` (stereo not given) [Tianeptine sodium], -0.4. As for `N[C@@H]1C[C@H]1c1ccccc1` [Tranylcypromine (2-PCPA) HCl], the “z-score of subpopulation abundance” value is -0.01.

As for `CN(C)[C@@H]1C(=O)C(C(N)=O)=C(O)[C@@]2(O)C(=O)C3=C(O)c4c(O)ccc(Cl)c4[C@@](C)(O)[C@H]3C[C@@H]12` [Chlortetracycline HCl], the “z-score of subpopulation abundance” value was found to be 0.25. For the compound `COc1ccc(C(CN(C)C)C2(O)CCCCC2)cc1` (stereo not given) [Venlafaxine HCl], the “z-score of subpopulation abundance” value is -0.58. To `CCN1CC2(OC(=O)c3ccccc3NC(C)=O)CCC(OC)C34C1C(CC23)C1(O)CC(OC)C2CC4C1(O)C2OC` (stereo not given) [Lappaconitine] belongs -0.25. To `C=C[C@H]1CN2CC[C@H]1C[C@H]2[C@H](O)c1ccnc2ccccc12` [Cinchonidine] belongs 0.59; to `CN(C)[C@@H]1C(=O)C(C(N)=O)=C(O)[C@@]2(O)C(=O)C3=C(O)c4c(O)cccc4[C@@](C)(O)[C@H]3C[C@@H]12` [Tetracycline HCl], 0.13; to `COc1cc2c(cc1OC)C1CC(=O)C(CC(C)C)CN1CC2` (stereo not given) [Tetrabenazine (Xenazine)], -1.18.

On to `O=[N+]([O-])C(Br)(CO)CO` [Bronopol], for which the “z-score of subpopulation abundance” value was 1.02. To `CN(C)[C@@H]1C(=O)C(C(N)=O)=C(O)[C@@]2(O)C(=O)C3=C(O)c4c(O)cccc4[C@@](C)(O)[C@H]3[C@H](O)[C@@H]12` [Oxytetracycline Dihydrate] belongs 0.11; to `CCN(C)C(=O)Oc1cccc([C@H](C)N(C)C)c1` [Rivastigmine Tartrate], -0.19.
